Reference: PubChem BioAssay (NCATS)
Results filed as inconclusive are left out. A call without a number means that no potency is given here. Activity calls are given as the source filed them. Unless noted, the call rests on the fitted dose curve.

Legend:
[1] = qHTS for Inhibitors of the Functional Ribonucleoprotein Complex (vRNP) of Lassa (LASV) Arenavirus: LASV Primary Screen - GLuc reporter signal (AID 1347082; calls by dose curve; tested in HEK293 reporter line; further: nearly all actives have a fitted effect of over 60% in size)
[2] = qHTS for Inhibitors of the Functional Ribonucleoprotein Complex (vRNP) of Lassa (LASV) Arenavirus: Viability assay - alamar blue signal for LASV Primary Screen (AID 1347083; calls by dose curve; tested in HEK293 reporter line; further: nearly all actives have a fitted effect of over 80% in size)
[3] = qHTS for Inhibitors of the Functional Ribonucleoprotein Complex (vRNP) of Lymphocytic Choriomeningitis Arenaviruses (LCMV): Viability assay - alamar blue signal for LCMV Primary Screen (AID 1347085; calls by dose curve; tested in HEK293 reporter line; further: nearly all actives have a fitted effect of over 80% in size)
[4] = target: Nucleoprotein (Lymphocytic choriomeningitis virus (strain Armstrong)) (UniProt P09992); test: qHTS for Inhibitors of the Functional Ribonucleoprotein Complex (vRNP) of Lymphocytic Choriomeningitis Arenaviruses (LCMV): LCMV Primary Screen - GLuc reporter signal (AID 1347086); further: nearly all actives have a fitted effect of over 70% in size
Potency means the concentration at half of the fitted maximal effect.

Chain of Nucleoprotein (Lymphocytic choriomeningitis virus (strain Armstrong)) (P09992 whole entry, looked up): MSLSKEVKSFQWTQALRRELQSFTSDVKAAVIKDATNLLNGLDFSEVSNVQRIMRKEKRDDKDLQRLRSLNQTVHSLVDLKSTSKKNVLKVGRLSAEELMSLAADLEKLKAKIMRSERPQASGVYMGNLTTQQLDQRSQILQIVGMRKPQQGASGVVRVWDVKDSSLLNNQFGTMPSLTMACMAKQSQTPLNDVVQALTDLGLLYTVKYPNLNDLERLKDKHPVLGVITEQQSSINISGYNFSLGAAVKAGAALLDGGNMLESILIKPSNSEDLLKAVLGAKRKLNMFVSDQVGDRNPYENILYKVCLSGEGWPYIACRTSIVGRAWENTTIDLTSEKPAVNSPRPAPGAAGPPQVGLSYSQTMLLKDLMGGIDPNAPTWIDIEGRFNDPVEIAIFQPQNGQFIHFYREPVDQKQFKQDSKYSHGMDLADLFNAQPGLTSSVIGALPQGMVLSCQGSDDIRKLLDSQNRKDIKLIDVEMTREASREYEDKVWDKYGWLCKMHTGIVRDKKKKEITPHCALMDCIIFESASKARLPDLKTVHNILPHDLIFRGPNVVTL

Compound | Potency [1] | Potency [2] | Potency [3] | Potency [4]
Cc1cc(C=c2sc3nc4ccccc4n3c2=O)c(C)n1-c1ccccc1 | inactive | inactive | inactive | inactive
Cc1ccc(C(=O)Nc2cccc(C(F)(F)F)c2)cc1-c1ccc2nc(NCCN3CCOCC3)ncc2c1 | 10900 nM (active) | 13700 nM (active) | 19300 nM (active) | 12200 nM (active)
O=C(Nc1ccccc1-c1cn2c(CN3CCNCC3)csc2n1)c1cnc2ccccc2n1 | inactive | inactive | inactive | inactive
COc1cc(Nc2ncc3c(n2)-c2ccc(Cl)cc2C(c2c(F)cccc2OC)=NC3)ccc1C(=O)O | inactive | inactive | inactive | inactive
CC(=O)N[C@@H](CCC(N)=O)C(=O)O | inactive | inactive | inactive | inactive
c1ccc(-c2nn3c(c2-c2ccnc4cc(OCCN5CCOCC5)ccc24)CCC3)nc1 | inactive | inactive | inactive | inactive
CCC(C)(Oc1ccc(C2(c3ccc(OC(C)(CC)C(=O)O)cc3)CCCCC2)cc1)C(=O)O (stereo not given) | inactive | inactive | inactive | inactive
CCOC(CN1C(=O)[C@](CC(=O)Nc2ccc(C)cc2)(NC(=O)Nc2ccc(C)cc2)c2ccccc21)OCC | inactive | inactive | inactive | inactive
COc1cc2c(Oc3ccc(-c4cnc(Nc5ccc(F)cc5)n(C)c4=O)cc3F)ccnc2cc1OCCCN1CCOCC1 | 21700 nM (active) | 15300 nM (active) | 21700 nM (active) | 24300 nM (active)
COc1cccc2c1CCCC2CCCN1CCN(C2CCCCC2)CC1 (stereo not given) | inactive | inactive | inactive | inactive
CN(C)CC/C=C1/c2ccccc2COc2ccc(CC(=O)O)cc21 | inactive | inactive | inactive | inactive
CN1Cc2cc(C(=O)N3CCC(C4CCNCC4)CC3)ccc2N[C@@H](CC(=O)O)C1=O | inactive | inactive | inactive | inactive
OC[C@H](Cc1ccccc1)Nc1nc(Oc2ccc3c(c2)CCC3)nc2c1ncn2Cc1ccc(-c2ccccc2)cc1 | inactive | inactive | inactive | inactive
CN1C(=O)C(Cc2c[nH]c3ccccc23)NC1=S (stereo not given) | inactive | inactive | inactive | inactive
CC(C)c1ccccc1Cc1cc(C(=O)Nc2ccc(S(=O)(=O)c3ccccc3C(C)(C)C)cc2)c(O)c(O)c1O | 21700 nM (active) | 19300 nM (active) | 24300 nM (active) | 24300 nM (active)
Nc1ccc(O)c([N+](=O)[O-])c1 | inactive | inactive | inactive | inactive
COc1ccc(C2=N[C@H](c3ccc(Cl)cc3)[C@H](c3ccc(Cl)cc3)N2C(=O)N2CCNC(=O)C2)c(OC(C)C)c1 | inactive | inactive | inactive | inactive
OCCCc1ccccc1 | inactive | inactive | inactive | inactive
COc1ccc2c(c1)CC[C@H]1[C@@H]2CC[C@]2(C)[C@@H](NCCCCCCN3C(=O)C=CC3=O)CC[C@H]12 | inactive | inactive | inactive | inactive
Cc1ccccc1C(C(=O)NC1CCCC1)N(C(=O)Cn1cnc2ccccc21)c1cccc(F)c1 (stereo not given) | inactive | inactive | inactive | inactive

Compound | Potency [1] | Potency [2] | Potency [3] | Potency [4]
Cc1nn(Cc2ccccc2Cl)c(C)c1CN(C)CC(O)COc1ccc(Cl)cc1 (stereo not given) | inactive | inactive | inactive | inactive
O=C(O)Cc1ccccc1Oc1ccc(Cl)cc1Cl | inactive | inactive | inactive | inactive
Cc1[nH]nc2ccc(-c3cncc(OC[C@@H](N)Cc4ccccc4)c3)cc12 | 432 nM (active) | 172 nM (active) | 1370 nM (active) | 273 nM (active)
CCOC(=O)c1cccnc1 | inactive | inactive | inactive | inactive
CC[C@@H]1C(=O)OC[C@@H]1Cc1cncn1C | inactive | inactive | inactive | inactive
O=C(Oc1ccccc1)c1cccc(C(=O)Oc2ccccc2)c1 | inactive | inactive | inactive | inactive
COc1ccccc1-c1cccc(-c2c(O)c3cc(C#N)c(Cl)cc3[nH]c2=O)c1 | inactive | inactive | inactive | inactive
CCCCCCCc1ccc(CCc2cccc(O)c2C(=O)O)cc1 | inactive | inactive | inactive | inactive
Clc1ccccc1CN1CCc2sccc2C1 | inactive | inactive | inactive | inactive
O=C(O)c1ccc2c(c1)nc(Nc1cccc(Cl)c1)c1ccncc12 | inactive | inactive | inactive | inactive
CCN1CCN(c2cc3c(cc2F)c(=O)c(C(=O)O)cn3C2CC2)CC1 | inactive | inactive | inactive | inactive
CCN(CC)CCn1c(=O)c(Cc2ccc(OC)cc2)nc2ccccc21 | inactive | inactive | inactive | inactive
CCCCC(CC)COC(=O)c1ccccc1C(=O)O (stereo not given) | inactive | inactive | inactive | inactive
CCCCCCCCCCCCCC(=O)N[C@H](CO)[C@H](O)c1ccc([N+](=O)[O-])cc1 | inactive | inactive | inactive | inactive
COc1ccc(C=Cc2cc(OC)c(OC)c(OC)c2)cc1O | inactive | inactive | inactive | inactive
COc1cc2nc(-c3ccc(N4CCN(C)CC4)cc3)nc(NCCN3CCOCC3)c2cc1OC | 685 nM (active) | 769 nM (active) | 968 nM (active) | 432 nM (active)
CCCCC(CC)COC(=O)/C=C/c1ccc(OC)cc1 (stereo not given) | inactive | inactive | inactive | inactive
COc1ccc(-c2ccc3c(N4CCOC[C@H]4C)nc(N4CCOC[C@H]4C)nc3n2)cc1CO | 9.7 nM (active) | 15.3 nM (active) | 30.6 nM (active) | 30.6 nM (active)
NC(=O)Nc1cc(-c2cccc(F)c2)sc1C(=O)N[C@H]1CCCNC1 | 1220 nM (active) | 306 nM (active) | 1530 nM (active) | 3430 nM (active)
COc1ncnc(NS(=O)(=O)c2ccc(N)cc2)c1OC | inactive | inactive | inactive | inactive

Compound | Potency [1] | Potency [2] | Potency [3] | Potency [4]
CCCCC/C(C=O)=C\c1ccccc1 | inactive | inactive | inactive | inactive
Cn1c(=O)n(-c2ccc(C(C)(C)C#N)cc2)c2c3cc(-c4cnc5ccccc5c4)ccc3ncc21 | 38.5 nM (active) | 34.3 nM (active) | 61.1 nM (active) | 68.5 nM (active)
O=[N+]([O-])c1cccc(S(=O)(=O)NCCNS(=O)(=O)c2cccc([N+](=O)[O-])c2)c1 | inactive | inactive | inactive | inactive
CCC=CC[C@H]1C(=O)CC[C@@H]1CC(=O)OC | inactive | inactive | inactive | inactive
CN1CC[C@@H](c2c(O)cc(O)c3c(=O)cc(-c4ccccc4Cl)oc23)[C@@H](O)C1 | 544 nM (active) | 137 nM (active) | 217 nM (active) | 344 nM (active)
CC1=C(/C=C/C(C)=C/C=C/C(C)=C/C(=O)O)C(C)(C)CCC1 | inactive | inactive | inactive | inactive
C[C@@H]1CN(c2c(F)c(N)c3c(=O)c(C(=O)O)cn(C4CC4)c3c2F)C[C@H](C)N1 | inactive | inactive | inactive | inactive
O=C(O)[C@H](Cc1c[nH]c2ccccc12)N1C(=O)c2ccccc2C1=O | inactive | inactive | inactive | inactive
CC[C@@H]1C(=O)N(C)c2cnc(Nc3ccc(C(=O)NC4CCN(C)CC4)cc3OC)nc2N1C1CCCC1 | 76.9 nM (active) | 48.5 nM (active) | 153 nM (active) | 30.6 nM (active)
CC[N+](C)(CC)CCOC(=O)C(O)(c1ccccc1)C1CCCCC1 (stereo not given) | inactive | inactive | inactive | inactive
CCCCCCCC(=O)OCC(O)CO (stereo not given) | inactive | inactive | inactive | inactive
CO[C@H]1C=CC=C(C)C(=O)NC2=CC(=O)C(NCCN(C)C)=C(C[C@@H](C)C[C@H](OC)[C@@H](O)[C@@H](C)C=C(C)[C@@H]1OC(N)=O)C2=O | 685 nM (active) | 611 nM (active) | 544 nM (active) | 306 nM (active)
CCOc1cc(NC(C)=O)ccc1C(=O)OC | inactive | inactive | inactive | inactive
O=C(O)CC(O)C(=O)O (stereo not given) | inactive | inactive | inactive | inactive
CC(C)(C(=O)NCC(F)(F)C(F)(F)F)C(=O)N[C@@H]1C(=O)Nc2ccccc2-c2ccccc21 | 24300 nM (active) | 19300 nM (active) | 5440 nM (active) | 10900 nM (active)
CS(=O)(=O)Oc1ccc2c(NC(N)=O)c(C(=O)c3ccc(Cl)cc3Cl)oc2c1 | inactive | 27300 nM (active) | 27300 nM (active) | inactive
S=C(NCc1ccc2c(c1)OCO2)N1CCN(c2ncnc3c2oc2ccccc23)CC1 | inactive | inactive | inactive | inactive
CC(C)(Sc1ccc(CCN(CCCCC2CCCCC2)C(=O)NC2CCCCC2)cc1)C(=O)O | inactive | inactive | inactive | inactive
COc1cc(Oc2ccnc3cc(OC)c(OC)cc23)ccc1NC(=O)NC(C)c1nccs1 (stereo not given) | inactive | inactive | inactive | inactive
COc1cccc(OC)c1-c1cc(C(=O)NC2(C(=O)O)C3CC4CC(C3)CC2C4)nn1-c1ccnc2cc(Cl)ccc12 (stereo not given) | inactive | inactive | inactive | inactive
